Sm TGR block: blocks Schistosoma mansoni thioredoxin glutathione reductase. Potency, µM (highest dose often 114 µM), without a hit: at the highest dose activity change, negative = inhibition, hits mostly inhibitors. purified TGR, DTNB reduction, TNB absorbance 405 nm. actives 3% (n = 360,000). AID 485364. Q962Y6; note: potency is the fitted concentration of half-maximal effect; % is set by controls: 0 for no effect and ±100 for the full control effect; nearly all actives have a fitted effect of over 60% in size
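First, TGR (20 nM dispensed) and NADPH were mixed with compound. Second, a 15 min room-temperature incubation followed. Third, further NADPH and then DTNB were added to start the reaction. Finally, TNB absorbance was monitored kinetically.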
HCMV inh: blocks human cytomegalovirus replication. actives 4.5% (n = 410,000). HFF cells, HCMV-luciferase reporter, 72 h; active compounds read low. activity change, negative = inhibition, % at 57.5 µM; in the data active = activity change below about -60%; inconclusive = no clear call, values can overlap the other calls; inactive = above about -39%; note: % is set by controls: 0 for no effect and ±100 for the full control effect
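HFF cells seeded 16 h at 37C, treated with compounds, infected with luciferase-reporter HCMV at MOI 1 PFU/cell; luciferase read at 72 h post infection, normalized to buffer-only and Salinomycin controls.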
SARS PLpro yeast-1: SARS-CoV PLP inhibition in yeast. Potency, µM (series often up to 32.9 µM), for the others: at the top dose activity, positive = growth rescue, most hits filed as activators. S. cerevisiae expressing SARS-CoV PLpro, growth rescue. actives 0.19% (n = 330,000); calls by dose curve; note: potency is the fitted concentration of half-maximal effect; 0% is about no effect; nearly all actives have a fitted effect of over 55% in size
Pf growth 96h: P. falciparum growth inhibition at 96 hours. P. falciparum luciferase reporter growth, 96 h. Potency, µM (doses to about 28.7 µM), for inactives: top-dose activity change, negative = inhibition, usual class: inhibitors. actives 6.9% (n = 320,000). AID 504834; note: potency is the fitted concentration of half-maximal effect; % is set by controls: 0 for no effect and ±100 for the full control effect
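Erythrocytes infected with luciferase-expressing P. falciparum were dispensed at 2% hematocrit and 0.05% parasitemia (final), then incubated with compounds 96 hours at 37 C in 5% CO2. Luminescence after detection reagent addition reported growth.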
Pf growth 48h: inhibits P. falciparum growth in the first generation, 48 h. P. falciparum luciferase growth in erythrocytes, 48 h. Potency, µM (series often up to 28.7 µM), for the others: top-dose activity change, negative = inhibition, usual class: inhibitors. actives 5.9% (n = 310,000); note: potency is the fitted concentration of half-maximal effect; % is set by controls: 0 for no effect and ±100 for the full control effect
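Read-out is firefly luciferase luminescence from an integrated reporter in P. falciparum, so falling signal marks reduced parasite growth. Infected erythrocytes were at 2% hematocrit and 0.1% parasitemia (final) in Albumax-supplemented RPMI 1640.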
HCV inhibitor: HCV inhibition | Huh7.5.1 HCVcc-Cre infection, luciferase reporter, 44 h | Potency, µM (highest dose often 41.8 µM), without a hit: at the top dose activity change, negative = inhibition, usual class: inhibitors | actives 3.4% (n = 340,000) | AID 651820; note: potency is the fitted concentration of half-maximal effect; % is set by controls: 0 for no effect and ±100 for the full control effect
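After 44 h co-culture of compound, cells and HCVcc-Cre (~0.5 moi), substrate is added for 15 min at room temperature and luciferase measured over 15 sec. Cells were seeded at 1,000/well and pre-cultured 4 h.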
SARS PLpro yeast-2: Inhibits SARS-CoV PLP in yeast, hit validation | yeast expressing SARS-CoV PLpro, growth phenotype rescue | shares compounds with SARS PLpro yeast-1 | calls only | actives 19% (n = 1,000) | AID 652038; call rule not given here
Numbers without * were called inactive; i = inactive; ? = inconclusive; . = not tested or not shown; + = active, no number; [ ] = dose if it differs, or a comment. Sampled rows, rich in hits. Any-hit rate of the full collection: about 15%. Unless noted, calls come from the whole dose curve; as a rule, active = well fitted curve in the direction sought with a large enough effect; inconclusive = small, poorly fitted or top-dose-only effect, or another doubt; inactive = no such curve, though single readings can be large; an effect the other way counts as inactive or inconclusive.

SMILES | Sm TGR block | HCMV inh | SARS PLpro yeast-1 | Pf growth 96h | Pf growth 48h | HCV inhibitor | SARS PLpro yeast-2
CCN1C(=O)[C@@H]2[C@H](C1=O)[C@@H]1C(=O)Nc3ccccc3C(=O)N1[C@@H]2c1cccc(Cl)c1 | -1% | . | 2% | 45% | 21% | 13% | .
CC(C)(C)OC(=O)Nc1ccccc1-n1nnnc1C(C(=O)c1ccc(F)cc1)N1CCN(c2ccccn2)CC1 (configuration not stated) | . | 16 | . | . | . | . | .
O=C(NCCSSCCNC(=O)c1ccccc1)c1ccccc1 | . | -27 | . | . | . | ? | .
CCCCCOC(=O)CSc1n[nH]c(=O)[nH]c1=O | 2% | ? | 1% | . | 8% | 20% | .
C[C@H]1CC[C@@]2(O[C@H](CCO)C[C@H](O)[C@H]2O)O1 | . | -7 | . | . | . | 16% | .
Cc1cccc(C2=NN(c3ccc(Br)cc3)[C@@H](C(=O)N3CCOC3=O)[C@@H]2c2ccccc2)c1 | . | . | 3.5µM* | . | . | 15% | i
Nc1ccc2oc(-c3ccccc3Cl)nc2c1 | -10% | 26 | 14µM* | 32% | 83% | -22% | i
COc1ccc(Cn2ccc3nc(C)c(C(=O)N4CCN(c5ccccc5F)CC4)cc3c2=O)cc1 | 2% | 8 | . | . | . | . | .
COC(=O)Cn1c(CN2CCOCC2)nc2c1c(=O)n(C)c(=O)n2C | 0% | 14 | ? | 33% | 27% | 27% | i
Cc1ccc(NC(=O)c2nc[nH]c2C(=O)NCCCCCCNC(=O)c2[nH]cnc2C(=O)Nc2ccc(C)cc2)cc1 | . | 8 | 13µM* | . | . | 11% | i
COc1ccc(C2C=C(C34CC5CC(CC(C5)C3)C4)NC(=S)N2)cc1OC (configuration not stated) | -2% | 77 | 14µM* | 9.3µM* | ? | -24% | +
CC1CCCC(NC(=O)COc2ncnc3ccccc23)C1C (configuration not stated) | . | -19 | ? | . | . | 0% | i
COc1cccc(C(c2sc3nc(-c4ccco4)nn3c2O)N2CCOCC2)c1 (configuration not stated) | 3% | -3 | . | . | . | . | .
Nc1nc(-c2ccco2)cs1 | ? | -9 | 1% | ? | 13% | -1% | .
Cc1ccc([N+](=O)[O-])cc1NC(=O)C1CCN(S(C)(=O)=O)CC1 | -4% | 69 | ? | 15% | 58% | 4% | i
COCCN(C(=O)COC(=O)C12CC3CC(CC(C3)C1)C2)c1c(N)n(Cc2ccccc2)c(=O)[nH]c1=O | . | 7 | . | . | . | 10% | .
CC(C)Oc1ccc(/C=N/NC(N)=S)cc1 | 0% | 36 | ? | -16% | 85% | -3% | +
COc1ccc(C(=O)NCC(=O)OCC(=O)Nc2ncc(Cl)cc2Cl)cc1[N+](=O)[O-] | -23% | 9 | -1% | ? | -3% | -5% | .
CC(C)(C)c1ccc(-c2nc(C=O)c3ccccn23)cc1 | -19% | -32 | -7% | 70% | 72% | -52% | .
Cc1cscn1 | -10% | 3 | ? | 31% | 28% | 6% | i
CC(=NCc1cccnc1)c1c(O)n(-c2ccccc2C)c(=O)[nH]c1=O | -2% | 57 | 3.5µM* | -3% | . | 6% | i
CN(C)c1cc[n+](CC(=O)Nc2cc(C(F)(F)F)ccc2Cl)cc1 | ? | -5 | ? | 0.83µM* | 1.7µM* | 18% | i
C[C@]12CCC(=O)C[C@H]1CC[C@@H]1[C@@H]2CC[C@]2(C)[C@@H](O)CC[C@@H]12 | 10% | . | 0% | ? | ? | 7% | .

Bioassay records as filed in PubChem.
